Results reported in PubChem BioAssay AID1159580 (chemical genetic matrix, 2015).
Hit rate of the full screen: of about 5,500 compounds, about 2,000 (36%) were called active. About 18% were inconclusive and are not listed. No stated cut-off is given here; in the data, active means normalized growth mostly below about 0.91 (no sharp cut-off); inconclusive means no clear call, values can overlap the other calls; inactive means mostly above about 0.92. The list shows a part of the results.

Assay: chemical genetic growth profiling, strain panel (AID 1159580);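 further: tested at 20 µM; growth read once vehicle control cultures reached saturation at 30 °C; 1 = growth at the plate median or of vehicle wells; lower values mean less growth of the strain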
Settings: growth OD
[1] = S. cerevisiae deletion strains, locus YAL013W, strain DEP1, hits give low values
[2] = S. cerevisiae deletion strains, locus YBR229C, strain ROT2, hits give low values
[3] = S. cerevisiae deletion strains, locus YCL061C, strain MRC1, hits give low values
[4] = S. cerevisiae deletion strains, locus YDL101C, strain DUN1, hits give low values
[5] = S. cerevisiae deletion strains, locus YDR150W, strain NUM1, hits give low values
[6] = S. cerevisiae deletion strains, locus YEL061C, strain CIN8, hits give low values
[7] = S. cerevisiae deletion strains, locus YGR078C, strain PAC10, hits give low values
[8] = S. cerevisiae deletion strains, locus YGR229C, strain SMI1, hits give low values
[9] = S. cerevisiae deletion strains, locus YHR030C, strain SLT2, hits give low values
[10] = S. cerevisiae deletion strains, locus YHR087W, strain rtc3, hits give low values
[11] = S. cerevisiae deletion strains, locus YJR043C, strain POL32, hits give low values
[12] = S. cerevisiae deletion strains, locus YJR075W, strain HOC1, hits give low values
[13] = S. cerevisiae deletion strains, locus YKL190W, strain CNB1, hits give low values
[14] = S. cerevisiae deletion strains, locus YLR039C, strain RIC1, hits give low values
[15] = S. cerevisiae deletion strains, locus YLR058C, strain SHM2 (second series), hits give low values
[16] = S. cerevisiae deletion strains, locus YLR085C, strain ARP6, hits give low values
[17] = S. cerevisiae deletion strains, locus YLR262C, strain YPT6, hits give low values
[18] = S. cerevisiae deletion strains, locus YML094W, strain GIM5, hits give low values
[19] = S. cerevisiae deletion strains, locus YMR219W, strain ESC1, hits give low values
[20] = S. cerevisiae deletion strains, locus YMR263W, strain SAP30, hits give low values
[21] = S. cerevisiae deletion strains, locus YNL153C, strain GIM3, hits give low values
[22] = S. cerevisiae deletion strains, locus YNL298W, strain CLA4 (second series), hits give low values
[23] = S. cerevisiae deletion strains, locus YNL322C, strain KRE1, hits give low values
[24] = S. cerevisiae deletion strains, locus YNR030W, strain Alg12, hits give low values
[25] = S. cerevisiae deletion strains, locus YOL006C, strain TOP1, hits give low values
[26] = S. cerevisiae deletion strains, locus YPL055C, strain LGE1, hits give low values
[27] = S. cerevisiae deletion strains, locus YPL241C, strain CIN2, hits give low values
[28] = S. cerevisiae deletion strains, locus YPR135W, strain CTF4, hits give low values
[29] = S. cerevisiae deletion strains, locus YDL134C, strain PPH21, hits give low values
[30] = S. cerevisiae deletion strains, locus YNL128W, strain TEP1, hits give low values
[31] = S. cerevisiae strains, strain wild type, hits give low values

Measured: normalized growth

CCOC(=O)C(=CNc1ccccc1N1CCOCC1)C(=O)OCC
inactive: [1] 0.96 | [2] 0.989 | [3] 0.978 | [4] 0.958 | [5] 0.939 | [6] 1 | [7] 0.963 | [8] 0.978 | [9] 0.759 | [10] 0.999 | S. cerevisiae deletion strains, locus YJL187C, strain SWE1, hits give low values 0.979 | [11] 0.967 | [12] 0.991 | [13] 0.955 | [14] 0.9 | [15] 0.971 | [17] 0.915 | [18] 0.958 | [19] 0.981 | [20] 0.968 | [21] 0.986 | [22] 0.916 | [23] 0.975 | [24] 0.937 | [25] 0.825 | [26] 0.987 | [27] 0.938
active: [16] 0.722 | [28] 0.52

CCOC(=O)C(=CNc1cccc(C#N)c1)C(=O)OCC
inactive: [1] 1.01 | [2] 0.987 | [3] 1 | [4] 1 | [29] 0.994 | [5] 0.992 | [6] 0.957 | [7] 1.01 | [9] 0.942 | [10] 0.973 | [11] 1.02 | [12] 0.981 | [13] 0.98 | [14] 0.988 | [15] 0.995 | [16] 0.977 | [17] 0.962 | [18] 0.963 | [19] 0.997 | [20] 1.01 | [30] 1.01 | [21] 1.01 | [22] 0.999 | [23] 0.997 | [24] 1.03 | [25] 0.91 | [26] 0.934 | [27] 1.01 | [28] 1.03 | [31] 0.994

CCOC(=O)C(=CNNC(=O)c1ccccc1-n1cccc1)C(=O)OCC
inactive: [1] 0.993 | [2] 1.01 | [3] 1.01 | [4] 1.03 | [5] 1.01 | [6] 0.955 | [7] 1.01 | [9] 1.01 | [10] 0.974 | [11] 1.01 | [12] 1.01 | [15] 0.994 | [16] 0.996 | [17] 0.912 | [18] 0.997 | [19] 1.01 | [20] 1 | [21] 0.999 | [22] 1.01 | [23] 0.981 | [24] 1.02 | [25] 0.986 | [26] 0.975 | [27] 1.04 | [28] 1.04 | [31] 0.935

CC1(C)C(C=C(Cl)Cl)C1C(=O)OC(C#N)c1cccc(Oc2ccccc2)c1 (stereo unspecified)
inactive: [1] 0.996 | S. cerevisiae deletion strains, locus YBR021W, strain FUR4, hits give low values 0.962 | [2] 0.986 | S. cerevisiae deletion strains, locus YCL029C, strain bik1, hits give low values 1.01 | S. cerevisiae deletion strains, locus YDL035C, strain GPR1, hits give low values 0.998 | S. cerevisiae deletion strains, locus YDL074C, strain BRE1, hits give low values 1.01 | [4] 0.993 | [29] 0.995 | S. cerevisiae deletion strains, locus YDL185W, strain tfp1, hits give low values 0.996 | S. cerevisiae deletion strains, locus YDL192W, strain arf1, hits give low values 1 | S. cerevisiae deletion strains, locus YDR101C, strain arx1, hits give low values 0.996 | [5] 1 | S. cerevisiae deletion strains, locus YDR162C, strain NBP2, hits give low values 1.02 | S. cerevisiae deletion strains, locus YDR318W, strain mcm21, hits give low values 0.983 | S. cerevisiae deletion strains, locus YDR388W, hits give low values 1 | S. cerevisiae deletion strains, locus YDR502C, strain sam2, hits give low values 0.998 | [6] 0.999 | S. cerevisiae deletion strains, locus YER110C, hits give low values 0.99 | S. cerevisiae deletion strains, locus YER155C, strain BEM2, hits give low values 0.999 | S. cerevisiae deletion strains, locus YER167W, strain BCK2, hits give low values 0.987 | S. cerevisiae deletion strains, locus YGL078C, strain dbp3, hits give low values 1 | S. cerevisiae deletion strains, locus YGL086W, strain mad1, hits give low values 0.954 | S. cerevisiae deletion strains, locus YGL248W, strain PDE1, hits give low values 0.983 | [7] 1.01 | S. cerevisiae deletion strains, locus YGR135W, strain pre9, hits give low values 0.992 | [8] 1 | S. cerevisiae deletion strains, locus YGR252W, strain gcn5, hits give low values 0.95 | [9] 0.99 | S. cerevisiae deletion strains, locus YHR079C, strain IRE1 (second series), hits give low values 1 | S. cerevisiae deletion strains, locus YHR094C, strain hxt1, hits give low values 0.998 | S. cerevisiae deletion strains, locus YHR129C, strain ARP1, hits give low values 0.997 | S. cerevisiae deletion strains, locus YHR200W, strain rpn10, hits give low values 0.992 | S. cerevisiae deletion strains, locus YIL066C, strain RNR3, hits give low values 0.98 | S. cerevisiae deletion strains, locus YIL073C, strain SPO22, hits give low values 0.99 | S. cerevisiae deletion strains, locus YIL125W, strain kgd1, hits give low values 1.01 | S. cerevisiae deletion strains, locus YIR030C, strain dcg1, hits give low values 0.998 | S. cerevisiae deletion strains, locus YJL095W, strain BCK1, hits give low values 1.01 | S. cerevisiae deletion strains, locus YJL134W, strain LCB3, hits give low values 0.984 | S. cerevisiae deletion strains, locus YJL168C, strain set2, hits give low values 1 | S. cerevisiae deletion strains, locus YJL187C, strain SWE1 (second series), hits give low values 1 | [11] 0.987 | [12] 0.998 | S. cerevisiae deletion strains, locus YKL009W, strain mrt4, hits give low values 0.96 | S. cerevisiae deletion strains, locus YKL068W, hits give low values 1 | S. cerevisiae deletion strains, locus YKL085W, strain MDH1 (second series), hits give low values 0.992 | S. cerevisiae deletion strains, locus YKL085W, strain MDH1, hits give low values 0.992 | [13] 1 | S. cerevisiae deletion strains, locus YKR001C, strain vps1, hits give low values 0.976 | [14] 0.969 | S. cerevisiae deletion strains, locus YLR058C, strain SHM2, hits give low values 0.993 | S. cerevisiae deletion strains, locus YLR102C, strain apc9, hits give low values 1 | [17] 0.99 | S. cerevisiae deletion strains, locus YLR268W, strain sec22, hits give low values 1 | S. cerevisiae deletion strains, locus YLR330W, strain CHS5, hits give low values 0.995 | S. cerevisiae deletion strains, locus YLR342W, strain FKS1 (second series), hits give low values 0.951 | S. cerevisiae deletion strains, locus YLR371W, strain rom2, hits give low values 1 | S. cerevisiae deletion strains, locus YLR418C, strain cdc73, hits give low values 1.05 | S. cerevisiae deletion strains, locus YML016C, strain PPZ1, hits give low values 0.994 | S. cerevisiae deletion strains, locus YML032C, strain rad52, hits give low values 0.98 | S. cerevisiae deletion strains, locus YML124C, strain tub3, hits give low values 0.998 | S. cerevisiae deletion strains, locus YMR078C, strain ctf18, hits give low values 0.98 | S. cerevisiae deletion strains, locus YMR223W, strain ubp8, hits give low values 0.974 | [20] 1.01 | S. cerevisiae deletion strains, locus YMR307W, strain GAS1, hits give low values 0.94 | S. cerevisiae deletion strains, locus YNL067W, strain RPL9B, hits give low values 1.01 | [30] 1 | [21] 1.01 | S. cerevisiae deletion strains, locus YNL233W, strain BNI4, hits give low values 1.01 | S. cerevisiae deletion strains, locus YNL250W, strain rad50, hits give low values 0.993 | S. cerevisiae deletion strains, locus YNL271C, strain bni1, hits give low values 0.998 | S. cerevisiae deletion strains, locus YNL298W, strain CLA4, hits give low values 0.964 | S. cerevisiae deletion strains, locus YNL307C, strain MCK1, hits give low values 0.991 | [23] 0.994 | S. cerevisiae deletion strains, locus YNR052C, strain pop2, hits give low values 0.979 | [25] 1.03 | S. cerevisiae deletion strains, locus YOL012C, strain htz1 1.96 | S. cerevisiae deletion strains, locus YOL147C, strain pex11, hits give low values 1.01 | S. cerevisiae deletion strains, locus YOR061W, strain CKA2, hits give low values 0.997 | S. cerevisiae deletion strains, locus YOR069W, strain VPS5, hits give low values 0.995 | S. cerevisiae deletion strains, locus YOR136W, strain idh2, hits give low values 1 | S. cerevisiae deletion strains, locus YOR144C, strain elg1, hits give low values 0.997 | S. cerevisiae deletion strains, locus YOR184W, strain ser1, hits give low values 0.983 | S. cerevisiae deletion strains, locus YOR316C, strain cot1, hits give low values 0.996 | [26] 1.03 | [27] 1 | S. cerevisiae deletion strains, locus YPR119W, strain clb2, hits give low values 1.01 | S. cerevisiae deletion strains, locus YPR141C, strain kar3, hits give low values 0.992 | S. cerevisiae deletion strains, locus YPR163C, strain tif3, hits give low values 1.01 | S. cerevisiae deletion strains, locus YPR167C, strain met16, hits give low values 0.99 | S. cerevisiae deletion strains, strain wtn01, hits give low values 0.991 | [31] 1.01

N[C@@H](C(=O)O)c1ccccc1
inactive: [1] 1 | [2] 1 | [4] 1.01 | [5] 0.997 | [6] 1 | [7] 0.998 | [9] 0.927 | [10] 0.998 | [11] 1.01 | [12] 0.992 | [14] 0.981 | [15] 0.992 | [16] 1.04 | [17] 0.954 | [18] 1.03 | [19] 1 | [20] 0.987 | [30] 0.985 | [21] 0.999 | [22] 1.02 | [23] 1.01 | [24] 1.03 | [26] 0.996 | [27] 1.02 | [28] 0.974
